The values below come from ChEMBL document CHEMBL3988442, “University of Dundee, Small-Polar-MMV Screening Library” (2021).

Out of some 69,000 compounds screened, about 1,000 (1.4%) showed an effect of 50% or more. The sample holds strong results, similar compounds and a random draw of the others, so the mix is not that of the screen.

The assay concerns Leishmania donovani. Briefly: Leishmania intramacrophage assay. Type of assay: functional, organism-based. Set-up: scale not given: in the data most compounds retested in dose-response had high values.

As for `COc1cccc(CNC(=O)c2cc(C)nc(N3CCCC3)n2)c1`, the “Percent Effect” value (30.3 µM, […]) was determined as 4.164%.

Turning to `O=C(NCC(=O)N1CCCCC1)c1ccoc1`, under “30 µM, 30.03 µM”, the “Percent Effect” value is -16.27%.

Consider `O=C(c1ccc(F)c(F)c1)N1CCCCC1c1nc[nH]n1` (centres undefined), for which, where the note is “30.3 µM, […]”, the “Percent Effect” value is -8.926%.

For `Cc1nnc([C@@]23CCO[C@@H]2CCN(S(=O)(=O)c2ccccc2)C3)o1`, for the setting “30.3 µM, […]”, the “Percent Effect” value is listed as 56.06%.

As for `Cl.NCC(=O)N1CCC(c2ccnc(Nc3cc(C(F)(F)F)ccn3)n2)C1` (centres undefined), the “Percent Effect” value (30.3 µM, […]) amounted to 77.96%.

`O=C(Nc1nncs1)c1ccc(O)nc1`: the “Percent Effect” value (30.3 µM, […]) is recorded as 16.66%.

Consider `Cc1cnc(C)c(N2CCCC(C/C=C/c3ccccc3)(C(=O)O)C2)n1` (centres undefined), for which, under “30.3 µM, […]”, the “Percent Effect” value was 12.4%.

Turning to `COCCN(Cc1ccccc1Cl)c1nc(CCN)nc2ccccc12`, under “30.3 µM, […]”, the “Percent Effect” value amounted to 98.78%.

In the case of `CCSc1ccc(C(=O)N2CCCC2C(=O)N2CCOCC2)cn1` (centres undefined), the “Percent Effect” value (30.3 µM, […]) came out at -29.5%.

With `O=c1cc(N2CCc3ccccc3C2)cnn1CCC1CCOC1` (centres undefined), the “Percent Effect” value (30.3 µM, […]) is listed as 44.37%.

Take `Cc1cc(N2CCC(N(C)C(=O)c3ccccc3F)CC2)nc(C)n1`: the “Percent Effect” value (30.3 µM, […]) stood at 35.99%.

`CC(=O)c1cccc(OCCCC(=O)N(C)Cc2cnn(C)c2)c1`: for the setting “30.3 µM, […]”, the “Percent Effect” value was -2.967%.

On to `CCCOCCn1ncc(N2CCc3ccccc3C2)cc1=O`, for which the “Percent Effect” value (30.3 µM, […]) is given as -24.62%.

Consider `Cc1ccc(SCCCNC(=O)c2cn([C@H]3CC[C@@H](N)CC3)nn2)cc1`, for which the “Percent Effect” value (30.3 µM, […]) is listed as 94.34%.

Turning to `CC(Nc1nc(-c2ccncc2)nc2c1CCNC2)c1ccccc1` (centres undefined), the “Percent Effect” value (30.3 µM, […]) is listed as 41.34%.

As to `CCSCC(C)NCc1ccccc1-n1ccnc1` (centres undefined), the “Percent Effect” value (30.3 µM, […]) came out at -5.681%.

`CC(NCc1ccc(OCC(N)=O)cc1)c1ccc(Cl)c(Cl)c1.Cl` (centres undefined): the “Percent Effect” value (30.3 µM, […]) is on record as 12.13%.

On to `O=C(C1CCCO1)N1CCC2(CC1)COCCN(Cc1cccnc1)C2.O=C(O)C(F)(F)F.O=C(O)C(F)(F)F` (centres undefined), for which, under “30.3 µM, […]”, the “Percent Effect” value came out at 54.72%.

`Cc1nc(C2CCN(C(=O)c3cc(C4CC4)[nH]n3)CC2)no1`: the “Percent Effect” value (30.3 µM, […]) is listed as 23.74%.

In the case of `CC1(C)CN(C(CNS(N)(=O)=O)c2ccc(Cl)cc2)CCO1` (centres undefined), where the note is “30.3 µM, […]”, the “Percent Effect” value was -5.286%.

As to `Cc1nc(CN2CCc3ncnc(-c4ccccc4)c3CC2)cs1.O=C(O)C(F)(F)F`, the “Percent Effect” value (30.3 µM, […]) is 41.98%.

In the case of `CC(C1CC1)N(C(=O)CNc1ccc(C#N)cc1)C1CC1` (centres undefined), the “Percent Effect” value (30.3 µM, […]) is recorded as 26.89%.

Turning to `CC(O)CN1CCN(C(=O)c2ccc3c(c2)COC3)CC1` (centres undefined), for the setting “30 µM, 30.03 µM”, the “Percent Effect” value is on record as 9.428%.

In the case of `CCCOc1ccccc1CCCNc1ncnc2oc(C)nc12`, where the note is “30.3 µM, […]”, the “Percent Effect” value amounted to 83.62%.

For the compound `CSc1nccc(N2CCC3(CCCN(Cc4ccc(F)cc4)C3)C2)n1` (centres undefined), the “Percent Effect” value (30.3 µM, […]) was 14.67%.

Take `Cc1cn2c(n1)C(CNCC1=Cc3ccccc3OC1)CCC2` (centres undefined): the “Percent Effect” value (30.3 µM, […]) is on record as 8.139%.

In the case of `Cc1cn2c(n1)C(CNCc1ccc(C)s1)CCC2` (centres undefined), the “Percent Effect” value (30.3 µM, […]) is -5.269%.

On to `Cc1cn2c(n1)C(CNCC1=Cc3cc(Cl)ccc3OC1)CCC2` (centres undefined), for which the “Percent Effect” value (30.3 µM, […]) was 69.51%.

As for `CCc1ocnc1C(=O)N1CCCC(n2nc(C)nc2C)C1` (centres undefined), the “Percent Effect” value (30 µM) is listed as 15.71%.

As for `NC(=O)c1cn[nH]c1C1CCCN1C(=O)COc1ccccc1` (centres undefined), where the note is “30.3 µM, […]”, the “Percent Effect” value stood at 17.94%.

For `CC(NC(=O)CCCc1nc(C(C)(C)C)no1)c1ccccn1` (centres undefined), the “Percent Effect” value (30 µM) is on record as -2.756%.

Take `Cc1nc(CN2C(=O)CC[C@@H]3[C@H]2CCN3C2CCOC2)cs1.O=C(O)C(F)(F)F` (some centres undefined): the “Percent Effect” value (30.3 µM, […]) is given as -26.48%.

Take `COC(=O)C(NC(=O)COC1CCCC1)c1cc(F)ccc1F` (centres undefined): the “Percent Effect” value (30 µM, 30.03 µM) stood at 54.06%.

In the case of `COC(=O)C(NC(=O)C1CCCC1)c1cc(F)ccc1F` (centres undefined), the “Percent Effect” value (30 µM) is 13.67%.

For the compound `COC(=O)C(NC(=O)CC(C)C)c1cc(F)ccc1F` (centres undefined), for the setting “30 µM”, the “Percent Effect” value was 17.07%.

For `O=C1CC2(CCCCN2C(=O)c2ccsc2)CN1CC1CC1` (centres undefined), the “Percent Effect” value (30 µM, 30.03 µM) is on record as 15.53%.

As to `Cc1cnn(CC(=O)Nc2cc(-n3nnnc3C3CC3)ccc2F)c1`, the “Percent Effect” value (30.3 µM, […]) worked out at 1.472%.

For `Cc1nn(C)c2nc(N3CCCCC3c3nccs3)sc12` (centres undefined), under “30.3 µM, […]”, the “Percent Effect” value is 21.88%.

Regarding `Cc1nn(C)c2nc(N3CCCCC3c3ccc(F)cc3)sc12` (centres undefined), the “Percent Effect” value (30.3 µM, […]) worked out at 66.72%.

In the case of `Cc1nn(C)c2nc(N3CCCC3c3nccs3)sc12` (centres undefined), the “Percent Effect” value (30.3 µM, […]) came out at 4.253%.

Take `CCC(C)NC(=O)c1cc(Br)c2c(c1)OCCO2` (centres undefined): the “Percent Effect” value (30 µM) is 30.6%.

As to `Cn1nc(COc2cccnc2)c2c1CCN(Cc1ccco1)C2.O=C(O)C(F)(F)F.O=C(O)C(F)(F)F`, for the setting “30.3 µM, […]”, the “Percent Effect” value is given as 17.65%.

Take `COCCN1CCc2c(c(COc3cccnc3)nn2C)C1.O=C(O)C(F)(F)F.O=C(O)C(F)(F)F`: for the setting “30.3 µM, […]”, the “Percent Effect” value is 24.9%.

Take `Cn1nc(COc2cccnc2)c2c1CCN(CC1CC1)C2.O=C(O)C(F)(F)F.O=C(O)C(F)(F)F`: the “Percent Effect” value (30.3 µM, […]) is on record as 98.75%.

As to `NC(=O)c1ccc(N2CCCCC2)c(NC(=O)c2cc(Br)ccc2Cl)c1`, the “Percent Effect” value (30.3 µM, […]) is on record as 19.23%.

On to `NC(=O)c1ccc(N2CCCCC2)c(NC(=O)c2cc(Br)ccc2F)c1`, for which the “Percent Effect” value (30 µM, 30.03 µM) amounted to 59.99%.

Turning to `NC(=O)c1ccc(N2CCCCC2)c(NC(=O)c2cc(F)ccc2F)c1`, the “Percent Effect” value (30.3 µM, […]) was -1.673%.

On to `Cc1nnsc1C(=O)N1CCCC(c2nccn2Cc2cscn2)C1` (centres undefined), for which the “Percent Effect” value (30.3 µM, […]) is recorded as -3.035%.

As to `Cc1ccsc1CN1C[C@@H]2COC[C@]2(CNC(=O)c2ccco2)C1.O=C(O)C(F)(F)F`, the “Percent Effect” value (30.3 µM, […]) was 31.86%.

As for `Cn1cc(CN2C[C@@H]3COC[C@]3(CNC(=O)c3ccco3)C2)cn1.O=C(O)C(F)(F)F`, the “Percent Effect” value (30.3 µM, […]) is -2.896%.

As to `O=C(NC[C@]12COC[C@H]1CN(Cc1cccc(F)c1)C2)c1ccco1`, the “Percent Effect” value (30.3 µM, […]) is on record as 61.24%.

As to `CNC(=O)NCC(CO)Cc1ccccc1OC(F)(F)F` (centres undefined), where the note is “30.3 µM, […]”, the “Percent Effect” value stood at 7.334%.

Take `CC(c1cccc(-c2ncccc2F)c1)N(C)C` (centres undefined): the “Percent Effect” value (30.3 µM, […]) is 42.01%.

Regarding `CC(c1cccc(-c2ncccc2C#N)c1)N(C)C` (centres undefined), the “Percent Effect” value (30.3 µM, […]) was determined as 54.7%.

Consider `CC(c1cccc(-c2ncc(C#N)c(N)n2)c1)N(C)C` (centres undefined), for which, where the note is “30.3 µM, […]”, the “Percent Effect” value is reported as -18.48%.

In the case of `Cc1cccc(C(=O)N2C[C@@H]3[C@H](CC(=O)Nc4cccnc4)[C@@H]3C2)n1.O=C(O)C(F)(F)F.O=C(O)C(F)(F)F`, for the setting “30.3 µM, […]”, the “Percent Effect” value stood at 3.537%.

Take `N#Cc1ccnc(N2CCN(C(=O)c3ccc4c(c3)CCO4)CC2)c1`: where the note is “30.3 µM, […]”, the “Percent Effect” value is reported as -46.75%.

As for `c1cc(-c2cncnc2)cc(-c2ccn(CC3CCNC3)n2)c1` (centres undefined), under “30.3 µM, […]”, the “Percent Effect” value is listed as 5.053%.

As to `Cc1ccsc1-c1cccc(-c2ccn(CC3CCNC3)n2)c1` (centres undefined), where the note is “30.3 µM, […]”, the “Percent Effect” value was 82.16%.

Consider `Cc1nccc(-c2cccc(-c3ccn(CC4CCNC4)n3)c2)n1` (centres undefined), for which, under “30.3 µM, […]”, the “Percent Effect” value is -9.02%.

Consider `Cc1ccc(CN(C)C(=O)NCC(C)(C)CCS(C)(=O)=O)s1`, for which the “Percent Effect” value (30.3 µM, […]) turned out to be 20%.

As to `CCCNCc1ccc(OCc2ccc3c(c2)OCCO3)cc1.Cl`, the “Percent Effect” value (30.3 µM, […]) amounted to 67.66%.

Consider `CNCc1ccc(OCc2ccc3c(c2)OCCO3)cc1.Cl`, for which, where the note is “30.3 µM, […]”, the “Percent Effect” value came to 22.52%.

Turning to `CCNCc1ccc(OCc2ccc3c(c2)OCCO3)cc1.Cl`, the “Percent Effect” value (30.3 µM, […]) was found to be 21.82%.
